These results are taken from PubChem BioAssay AID1259249 (Broad Institute, 2017).

Several values for one entry are separate records, joined by “and”; a condition that tells them apart may be missing. Equal values may be shown once. In all, about 86,000 compounds went through this assay and about 220 (0.26%) were called active. This is one part of a sample in which actives are shown more often than they occur.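 How the source made its calls: active means mean growth activity at or below -80% and every replicate also at or below -80%; inconclusive means mean at or below -80% but some replicate above -80%; inactive means mean growth activity above -80%.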

This test can be described thus: C. difficile growth inhibitors, primary screen, HTS (AID 1259249).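 Further: 0% = DMSO wells and -100% = levofloxacin 16 µg/mL wells.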 Conditions: Clostridium difficile clinical isolate growth, OD600, 24 h; stronger effect = lower value; screened at 16 µg/mL (by protocol).
In the case of `CO[C@@H]1CN(C)C(=O)c2cc(NC(=O)C3CCCC3)ccc2OC[C@@H](C)N(Cc2ccc(F)cc2)C[C@H]1C`, the growth activity, negative = inhibition was 7.43% (inactive).
For `COc1ccc2c3c([nH]c2c1)[C@@H](CO)NCC31CN(S(=O)(=O)c2cccs2)C1`, the growth activity, negative = inhibition was -6.75% (inactive).
With `CCCN1[C@H](C(=O)N[C@H](C)c2ccccc2)[C@@H](CO)[C@@H]2Cn3c(ccc(-c4cccc(F)c4)c3=O)[C@@H]21` the figure was 14.4% (inactive); with `CO[C@@H]1CN(C)C(=O)c2ccc(NC(=O)Nc3cc(Cl)cc(Cl)c3)cc2OC[C@H](C)NC[C@H]1C`, -99.2% (active).
The result for `CC(=O)N1[C@H](CO)[C@H](c2ccccc2)[C@H]1CN(C(=O)c1ccccc1F)C(C)C` reads 2.62% (inactive).
The result for `Cc1nc(N2[C@H](CO)[C@H](c3ccccc3)[C@H]2CNCC2CCC2)sc1C` reads 8.18% (inactive); that for `O=C(c1cnccn1)N1CC2(C1)[C@H](c1ccccc1)[C@H](CO)N2C(=O)c1ccccc1`, -0.792% (inactive); that for `CO[C@@H]1CN(C)C(=O)c2ccc(NC(=O)NC(C)C)cc2OC[C@@H](C)N(C)C[C@H]1C`, -0.836% (inactive).
As to `CN1c2ccc(Br)cc2[C@@H]2[C@@H](CCN2S(=O)(=O)c2ccc(F)cc2)[C@@H]1CO`, the growth activity, negative = inhibition is 67.3% (inactive).
With `O=C(C[C@@H]1CC[C@@H](NC(=O)C2CCOCC2)[C@H](CO)O1)NCC1CC1` the figure was 1.16% (inactive); with `CO[C@H]1CN(C)C(=O)c2ccc(NC(=O)Nc3ccc(F)cc3)cc2OC[C@@H](C)NC[C@H]1C`, 0.388% (inactive); with `O=C(C1CCCC1)N1CC(=O)N2[C@H](C1)[C@@H](c1ccc(-c3ccccc3F)cc1)[C@@H]2CO`, 2.69% (inactive).
The result for `CC(C)C(=O)Nc1ccc2c(c1)C(=O)N(C)[C@@H]1CC[C@@H](CC(=O)NCCc3ccccc3)O[C@H]1CO2` reads -2.19% (inactive); that for `CN1c2ccc(-c3cccc(F)c3)cc2[C@H]2[C@H](CCN2C(=O)c2cccc(F)c2)[C@H]1CO`, -1.71% (inactive).
Take `CO[C@H]1CN(C)C(=O)c2ccc(NC(=O)C3CCCC3)cc2OC[C@H](C)N(C(=O)CC2CC2)C[C@@H]1C`: the growth activity, negative = inhibition is -4% (inactive).
Regarding `CN1C(=O)c2cc(NC(=O)C3CC3)ccc2OC[C@@H]2O[C@H](CC(=O)NCC3CCCCC3)CC[C@@H]21`, the growth activity, negative = inhibition is -3.31% (inactive).
The result for `CN(C)C(=O)C[C@@H]1CC[C@H]2[C@@H](COC[C@H](O)CN2S(=O)(=O)c2ccccc2)O1` reads 0.743% (inactive) and 2.09% (inactive).
The result for `COc1ccccc1C#Cc1ccc2c(c1)O[C@H](CN(C)Cc1cccnc1)[C@@H](C)CN([C@H](C)CO)S2(=O)=O` reads 2.69% (inactive).
With `CO[C@@H]1CN(C)C(=O)c2cc(NC(=O)C3CC3)ccc2OC[C@@H](C)N(C(=O)c2ccccc2F)C[C@@H]1C` the figure was -0.472% (inactive); with `CN1c2ccc(-c3ccccc3F)cc2[C@H]2[C@H](CCN2C(=O)Nc2cc(F)ccc2F)[C@H]1CO`, 38.2% (inactive).
Regarding `COCC#Cc1ccc([C@@H]2[C@H](CO)N3C(=O)CN(C(=O)C4CCC4)C[C@@H]23)cc1`, the growth activity, negative = inhibition was -5.13% (inactive).
In the case of `C[C@@H]1CN([C@@H](C)CO)S(=O)(=O)c2ccc(/C=C/c3ccccc3)cc2O[C@H]1CN(C)C(=O)Nc1cc(F)ccc1F`, the growth activity, negative = inhibition was 4.39% (inactive).
As to `COc1ccc2c3c(n(C)c2c1)[C@H](CO)N(Cc1ccccc1)CC31CN(C(=O)c2ccccc2F)C1`, the growth activity, negative = inhibition is 20.3% (inactive).
The result for `CO[C@H]1CN(C)C(=O)c2ccc(NC(=O)Nc3ccc4c(c3)OCO4)cc2OC[C@H](C)NC[C@H]1C` reads -11.3% (inactive).
With `CCS(=O)(=O)N1CC2(CN(Cc3ccccc3)[C@@H](CO)c3c2c2ccc(OC)cc2n3C)C1` the figure was 10.4% (inactive); with `C[C@H](O)C#Cc1ccc2c(c1)O[C@@H](CN(C)C(=O)C1CCCCC1)[C@H](C)CN([C@@H](C)CO)S2(=O)=O`, -2.82% (inactive); with `COc1ccc(CN(C)C[C@H]2OCc3cn(nn3)CCCC(=O)N([C@@H](C)CO)C[C@@H]2C)cc1`, -0.425% (inactive).
With `C[C@@H]1CN([C@@H](C)CO)C(=O)Cc2cc(NC(=O)Nc3ccc(C(F)(F)F)cc3)ccc2O[C@H]1CN(C)Cc1ccc(C(=O)O)cc1` the figure was 4.68% (inactive); with `COc1ccc(C#Cc2ccc([C@@H]3[C@H](CO)N4C(=O)CN(C(C)=O)C[C@@H]34)cc2)cc1`, -6.73% (inactive); with `CCCNC(=O)C[C@H]1C[C@H]2c3cc(NC(=O)NC4CCCCC4)ccc3O[C@H]2[C@H](CO)O1`, -4.2% (inactive).
For the compound `C[C@@H]1CN([C@H](C)CO)C(=O)c2cc(NC(=O)Nc3ccc(C(F)(F)F)cc3)ccc2O[C@@H](C)CCCCO[C@@H]1CN(C)Cc1ccc(C(F)(F)F)cc1`, the growth activity, negative = inhibition is 0.541% (inactive).
The result for `CCCNC(=O)N1CC2(C1)[C@H](c1ccccc1)[C@@H](CO)N2Cc1cccc(Cl)c1` reads 17% (inactive); that for `O=C(C1CCC1)N1CC(=O)N2[C@@H](CO)[C@@H](c3ccc(C#Cc4cccc(F)c4)cc3)[C@@H]2C1`, -12.4% (inactive).
With `CN(C)CC(=O)N[C@H]1CC[C@H](CCNC(=O)C2CCCCC2)O[C@H]1CO` the figure was -2.36% (inactive); with `Cc1ccc(-c2cnc3c(c2)C(=O)N([C@H](C)CO)C[C@H](C)[C@@H](CN(C)C(=O)c2cccc(F)c2)O3)cc1`, 0.45% (inactive).
On to `O=C(c1cccc(F)c1)N1CC[C@@H]2[C@H](CO)Nc3ccc(-c4ccccc4)cc3[C@@H]21`, for which the growth activity, negative = inhibition was 6.91% (inactive).
The result for `CCCNC(=O)N1[C@H](CO)[C@@H]2c3ccccc3N(C(=O)C3CC3)C[C@@H]21` reads 1.07% (inactive); that for `CN1c2ccc(-c3ccccc3)cc2[C@H]2[C@H](CCN2C(=O)c2ccc3c(c2)OCO3)[C@H]1CO`, -20.7% (inactive); that for `COc1ccc(C#Cc2cnc3c(c2)C(=O)N([C@H](C)CO)C[C@@H](C)[C@H](CN(C)C(=O)Nc2cccc(OC)c2)O3)cc1`, -9.72% (inactive).
Turning to `COc1ccc2c3c([nH]c2c1)[C@H](CO)N(C(=O)Nc1ccc(F)cc1)CC31CN(S(=O)(=O)c2cccc(F)c2)C1`, the growth activity, negative = inhibition was 0.0849% (inactive).
With `CC(=O)N1[C@H](CNC(=O)CN(C)C)[C@H](c2ccc(C3=CCCC3)cc2)[C@@H]1CO` the figure was -3.19% (inactive); with `O=C(N[C@H]1CC[C@H](CCNS(=O)(=O)c2ccc(F)cc2)O[C@H]1CO)c1cccc(F)c1`, -5.13% (inactive); with `CO[C@H]1CN(C)C(=O)c2ccc(NS(=O)(=O)c3ccccc3)cc2OC[C@H](C)N(Cc2nccs2)C[C@@H]1C`, 1.37% (inactive).
The result for `COc1ccc(C#Cc2ccc3c(c2)[C@H]2[C@H](CCN2Cc2nccs2)[C@@H](CO)N3)cc1` reads -3.82% (inactive).
The result for `C[C@@H]1CN([C@@H](C)CO)C(=O)c2cc(NC(=O)Nc3ccc4c(c3)OCO4)ccc2O[C@@H](C)CCCCO[C@H]1CN(C)C(=O)Nc1ccc(C(F)(F)F)cc1` reads 3.76% (inactive); that for `CC=Cc1ccc2n(c1=O)C[C@H]1[C@H](CO)[C@@H](C(=O)NCCc3cn(C)cn3)[C@@H]2N1C(=O)CC` (mixture of isomers), 1.45% (inactive); that for `COc1ccc2c3c([nH]c2c1)[C@@H](CO)N(C(C)=O)CC31CN(C(=O)Nc2ccc(F)cc2)C1`, 1.62% (inactive).
Consider `COc1ccc(S(=O)(=O)NC[C@@H]2CC[C@@H]3[C@@H](CN3Cc3cc(F)ccc3F)O2)cc1`, for which the growth activity, negative = inhibition was -8.36% (inactive).
On to `CNC(=O)C[C@H]1CC[C@H]2[C@H](COc3ccc(NC(=O)Nc4ccc(F)cc4)cc3C(=O)N2C)O1`, for which the growth activity, negative = inhibition is -3.32% (inactive).
The result for `O=C(C[C@@H]1C=C[C@@H](NS(=O)(=O)c2ccccc2)[C@H](CO)O1)N1CCN(c2ccccc2)CC1` reads 0.541% (inactive).
Turning to `COc1ccccc1CN1CC[C@@H]2[C@@H](CO)Nc3ccc(C#Cc4ccccc4)cc3[C@@H]21`, the growth activity, negative = inhibition is -94.5% (active).
The result for `COCC(=O)N1CC2(C1)[C@@H](c1ccc(-c3cccc(F)c3)cc1)[C@@H](CO)N2C(=O)COC` reads -0.178% (inactive).
With `CO[C@@H]1CN(C)C(=O)c2ccc(NC(=O)C3CC3)cc2OC[C@H](C)N(C(C)=O)C[C@H]1C` the figure was 0.555% (inactive); with `CN1C(=O)c2cc(NC(=O)C3CCCCC3)ccc2OC[C@H]2O[C@@H](CC(=O)NC3CCCC3)CC[C@@H]21`, -2.9% (inactive); with `CCCNC(=O)N1[C@@H]2CNC[C@H]1C2c1ccc(-c2cccc(C)c2)cc1` (some centres not stated), -6.26% (inactive) and -5.23% (inactive).
The result for `O=C(O)CCCCCCC(=O)NOCc1ccccc1` reads -0.197% (inactive).
Regarding `CN(C)CC(=O)N[C@@H]1CC[C@H](CC(=O)NCc2ccc(Cl)cc2)O[C@H]1CO`, the growth activity, negative = inhibition is 3.53% (inactive).
For the compound `CO[C@@H]1CN(C)C(=O)c2cc(NC(=O)Nc3cccc(Cl)c3)ccc2OC[C@@H](C)N(C)C[C@@H]1C`, the growth activity, negative = inhibition was -2.08% (inactive).
With `O=C(NCC1CC1)[C@@H]1[C@@H](CO)[C@@H]2Cn3c(ccc(-c4ccccc4)c3=O)[C@H]1N2Cc1nccs1` the figure was -2.44% (inactive); with `COc1cccc(NC(=O)N2C[C@@H](O)COC[C@@H]3O[C@@H](CC(=O)NC4CCC4)CC[C@H]32)c1`, 5.76% (inactive).
Consider `O=C(Nc1ccc(F)cc1)N1C[C@@H]2[C@H](c3ccccc31)[C@H](CO)N2Cc1ccccc1`, for which the growth activity, negative = inhibition is 3.9% (inactive).
For `O=C(Cc1cccnc1)N1CC(=O)N2[C@@H](CO)[C@H](c3ccc(C#CC4CC4)cc3)[C@@H]2C1`, the growth activity, negative = inhibition is -8.63% (inactive).
